Drawing on the supplement of paper PMC10849652, this text covers log2 fold change for four targets.

About 8,800 targets were measured; listed, in parts, are those with a hit and a random draw of the rest. About 0.5% of all pairs of compound and target were hits. Unmarked numbers belong to inactive results.

Holding throughout (assay): log2 fold change, soluble protein after heating vs DMSO (PISA); higher = thermal stabilisation; K562 lysate, 10 uM; active = over 0.2 and 3.5 SD of the protein, either way, in both replicates (recomputed)
Compound in one assay: CS(=O)(=O)CCNCc1ccc(-c2ccc3ncnc(Nc4ccc(OCc5cccc(F)c5)c(Cl)c4)c3c2)o1 [lapatinib]
In a few lines:
(§1)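 To prepare the extract, K562 pellets were dounce-homogenised in PBS pH 7.4 with 1 mM MgCl2, giving crude material at 1 mg/mL protein. This was treated with 10 μM compound for 30 min, then heated in aliquots for 3 min over 48°C-58°C before pooling and addition of NP-40 to 0.5% at 4°C. Centrifugation at 21,000xg for 90 min left soluble protein in the supernatant, which TMTpro 16plex LC-MS/MS quantified with equalised channel sums. Results are log-two fold changes in thermal stability compared with solvent controls, from duplicates.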

Compound in a further assay: C[C@@H](Oc1cc(-c2cnn(C3CCNCC3)c2)cnc1N)c1c(Cl)ccc(F)c1Cl [crizotinib]
In a few lines: as §1

Compound in assay [1]: C[C@H](C1=CC=C(C=C1)C(=O)NC2=C3C=CNC3=NC=C2)N
An outline of the steps:
as §1

Compound in a further assay: C[C@H](Nc1ncnc2nc[nH]c12)c1cc2cccc(Cl)c2c(=O)n1-c1ccccc1 [duvelisib]
An outline of the steps:
as §1

Compound in another assay: Cc1cc(Nc2cc(CN3CCOCC3)c3nc(C)c(Cc4ccc(Cl)cc4F)n3n2)n[nH]1 [gandotinib]
In a few lines: as §1

Compound in the next assay: Cc1cc(Nc2cc(N3CCN(C)CC3)nc(Sc3ccc(NC(=O)C4CC4)cc3)n2)n[nH]1 [tozasertib]
An outline of the steps: as §1

Compound in another assay: Cc1ccc(-n2nc(C(C)(C)C)cc2NC(=O)Nc2ccc(OCCN3CCOCC3)c3ccccc23)cc1 [doramapimod]
An outline of the steps: as §1

Compound in assay [2]: Cc1cccc(CC(=O)N2CCc3c2ccc(-c2cn(C)c4ncnc(N)c24)c3F)n1
An outline of the steps: as §1

Compound in a further assay: Cc1cn(-c2cc(NC(=O)c3ccc(C)c(Nc4nccc(-c5cccnc5)n4)c3)cc(C(F)(F)F)c2)cn1 [nilotinib]
In a few lines:
as §1

Compound in assay [3]: Cc1nc(Nc2n[nH]c3c2CN(C(=O)N[C@H](CN(C)C)c2ccccc2)C3(C)C)c2sccc2n1
An outline of the steps: as §1

Compound in another assay: Cc1nc(Nc2ncc(C(=O)Nc3c(C)cccc3Cl)s2)cc(N2CCN(CCO)CC2)n1 [dasatinib]
An outline of the steps: as §1

Compound in assay [4]: Cc1ncc(-c2ccnc(Nc3ccc(S(C)(=O)=O)cc3)n2)n1C(C)C
In a few lines: as §1

Compound in assay [5]: Cn1cc(-c2ccc3c(c2)CCN3C(=O)Cc2cccc(C(F)(F)F)c2)c2c(N)ncnc21
In a few lines:
as §1

Compound in the next assay: Cn1cc(CNCC2CCN(c3ncc(C(=O)NO)cn3)CC2)c2ccccc21 [quisinostat]
An outline of the steps:
as §1

Compound in the next assay: Cn1cncc1[C@@](N)(c1ccc(Cl)cc1)c1ccc2c(c1)c(-c1cccc(Cl)c1)cc(=O)n2C [tipifarnib]
In a few lines:
as §1

Compound in assay [6]: NC(=O)Nc1cc(-c2cccc(F)c2)sc1C(=O)N[C@H]1CCCNC1
In a few lines: as §1

Compound in assay [7]: NC(=O)c1cnc(N[C@@H]2CCCC[C@@H]2N)nc1Nc1cccc(-n2nccn2)c1
An outline of the steps: as §1

Compound in assay [8]: NC1(c2ccc(-c3nc4ccn5c(=O)[nH]nc5c4cc3-c3ccccc3)cc2)CCC1
An outline of the steps:
as §1

Compound in another assay: CS(=O)(=O)N1CCN(Cc2cc3nc(-c4cccc5[nH]ncc45)nc(N4CCOCC4)c3s2)CC1 [pictilisib]
An outline of the steps:
as §1

Compound in a further assay: Cc1ccc(NC(=O)c2ccc(CN3CC[C@H](N(C)C)C3)c(C(F)(F)F)c2)cc1Nc1nccc(-c2cncnc2)n1 [bafetinib]
An outline of the steps:
as §1

Chain of UniProt Q92698 (Q92698 whole entry, looked up): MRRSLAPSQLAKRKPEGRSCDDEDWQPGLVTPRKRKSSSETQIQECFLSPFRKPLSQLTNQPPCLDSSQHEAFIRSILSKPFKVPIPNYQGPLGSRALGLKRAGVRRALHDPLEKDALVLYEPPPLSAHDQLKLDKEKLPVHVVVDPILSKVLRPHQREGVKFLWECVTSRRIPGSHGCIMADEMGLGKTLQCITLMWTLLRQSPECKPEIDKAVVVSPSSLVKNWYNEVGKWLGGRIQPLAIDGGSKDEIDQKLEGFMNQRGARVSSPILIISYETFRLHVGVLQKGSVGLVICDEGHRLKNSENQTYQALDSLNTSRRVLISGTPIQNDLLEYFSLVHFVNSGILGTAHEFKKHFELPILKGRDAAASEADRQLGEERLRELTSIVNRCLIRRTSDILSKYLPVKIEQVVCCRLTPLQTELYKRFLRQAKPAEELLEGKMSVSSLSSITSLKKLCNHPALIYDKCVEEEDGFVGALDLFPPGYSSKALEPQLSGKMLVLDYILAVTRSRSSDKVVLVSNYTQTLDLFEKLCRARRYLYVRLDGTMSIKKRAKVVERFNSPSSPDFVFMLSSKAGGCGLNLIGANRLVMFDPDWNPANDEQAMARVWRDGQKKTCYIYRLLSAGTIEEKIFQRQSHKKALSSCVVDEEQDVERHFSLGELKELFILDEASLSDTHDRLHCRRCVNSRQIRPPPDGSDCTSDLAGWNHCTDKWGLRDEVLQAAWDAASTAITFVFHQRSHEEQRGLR
Chain of UniProt Q7L0Q8 (Q7L0Q8 whole entry, looked up): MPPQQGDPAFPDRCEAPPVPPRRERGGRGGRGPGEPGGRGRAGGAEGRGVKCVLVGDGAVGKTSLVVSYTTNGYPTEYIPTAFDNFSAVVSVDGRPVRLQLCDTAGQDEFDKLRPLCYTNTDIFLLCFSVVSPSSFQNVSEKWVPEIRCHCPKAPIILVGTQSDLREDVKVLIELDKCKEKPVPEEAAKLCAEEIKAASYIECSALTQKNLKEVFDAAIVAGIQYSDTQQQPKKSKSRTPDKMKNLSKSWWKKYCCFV
Chain of UniProt Q96JX3 (Q96JX3 whole entry, looked up): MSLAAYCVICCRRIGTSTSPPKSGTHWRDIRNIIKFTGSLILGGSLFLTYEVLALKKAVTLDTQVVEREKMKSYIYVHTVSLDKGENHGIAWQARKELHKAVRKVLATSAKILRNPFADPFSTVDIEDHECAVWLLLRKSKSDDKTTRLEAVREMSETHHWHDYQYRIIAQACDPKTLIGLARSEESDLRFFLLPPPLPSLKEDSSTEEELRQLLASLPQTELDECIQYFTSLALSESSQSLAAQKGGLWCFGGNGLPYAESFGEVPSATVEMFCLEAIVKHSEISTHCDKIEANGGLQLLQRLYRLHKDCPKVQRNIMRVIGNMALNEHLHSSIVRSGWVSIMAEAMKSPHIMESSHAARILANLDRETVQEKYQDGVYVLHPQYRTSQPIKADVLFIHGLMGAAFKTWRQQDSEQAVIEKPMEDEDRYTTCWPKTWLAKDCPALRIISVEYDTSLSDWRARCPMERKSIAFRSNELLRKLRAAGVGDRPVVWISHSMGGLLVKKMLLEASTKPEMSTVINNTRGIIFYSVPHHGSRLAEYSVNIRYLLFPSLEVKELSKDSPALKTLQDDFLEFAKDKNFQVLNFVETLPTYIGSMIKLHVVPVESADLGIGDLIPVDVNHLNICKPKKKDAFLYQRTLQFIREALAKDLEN

With RHOU (UniProt Q7L0Q8), the log2 fold change in the assay with lapatinib is -0.05; in the assay with crizotinib, -0.002; in assay [1] it was -0.323 (active); in the assay with duvelisib, 0.024; with gandotinib, -0.031; with tozasertib it was 0.113. For the same target, the log2 fold change in the assay with doramapimod is 0.038; in assay [2], 0.056; with nilotinib, -0.032; in [3], -0.028; in the assay with dasatinib, -0.004; in assay [4] it was 0.114. For the same target, the log2 fold change was 0.145 in assay [5]; -0.053 in the assay with quisinostat; 0.12 with tipifarnib; 0.035 in assay [6]; -0.045 in assay [7]; 0.033 in assay [8].

As for SERAC1 (UniProt Q96JX3), the log2 fold change with pictilisib was -0.018; in [1], -0.074; with duvelisib, 0.145; with gandotinib it was 0.052; in the assay with tozasertib, -0.089; with bafetinib, -0.276. In addition, the log2 fold change in assay [2] is 0.127; with nilotinib, 0.085; in assay [3] it was -0.133; in the assay with dasatinib, -0.152; in [4] it was -0.029; in assay [5], 0.052. The log2 fold change with tipifarnib is 0.033; in [8] it was -0.023.

In the case of RBBP7 (UniProt C9J7L0), the log2 fold change with nilotinib is -0.133; in assay [3], 0.046; in assay [4], 0.222; with tipifarnib, 0.039.

Regarding RAD54L (UniProt Q92698), the log2 fold change with lapatinib is -0.029; with pictilisib it was 0.029; in assay [1], -1.75 (active); with duvelisib, 0.109; with gandotinib, 0.454; with bafetinib, -0.185. The log2 fold change is 0.617 in [2]; -0.004 in the assay with nilotinib; 0.078 in assay [3]; -0.212 in the assay with dasatinib; 0.037 in [4]; -0.054 in [5]. For the same target, the values for the log2 fold change (in the assay with tipifarnib; in assay [7]; in assay [8]) were 0.007, 0.015 and -0.073, respectively.
